# Inconclusive results are not listed. Entries that show only a call come without a potency. The source made the active and inactive calls. Calls follow the shape of the dose curve; as a rule, active = well fitted activation curve with a large enough effect in the signal ratio in the repeat runs (not every such curve was filed as active); inconclusive = weak or mixed curves, or effect the other way; inactive = no such curve, though single readings can be large or run the other way; the % refers to the signal ratio.
# Target: Glucocorticoid receptor (Homo sapiens) (UniProt P04150)
# Sequence (P04150 whole entry, looked up): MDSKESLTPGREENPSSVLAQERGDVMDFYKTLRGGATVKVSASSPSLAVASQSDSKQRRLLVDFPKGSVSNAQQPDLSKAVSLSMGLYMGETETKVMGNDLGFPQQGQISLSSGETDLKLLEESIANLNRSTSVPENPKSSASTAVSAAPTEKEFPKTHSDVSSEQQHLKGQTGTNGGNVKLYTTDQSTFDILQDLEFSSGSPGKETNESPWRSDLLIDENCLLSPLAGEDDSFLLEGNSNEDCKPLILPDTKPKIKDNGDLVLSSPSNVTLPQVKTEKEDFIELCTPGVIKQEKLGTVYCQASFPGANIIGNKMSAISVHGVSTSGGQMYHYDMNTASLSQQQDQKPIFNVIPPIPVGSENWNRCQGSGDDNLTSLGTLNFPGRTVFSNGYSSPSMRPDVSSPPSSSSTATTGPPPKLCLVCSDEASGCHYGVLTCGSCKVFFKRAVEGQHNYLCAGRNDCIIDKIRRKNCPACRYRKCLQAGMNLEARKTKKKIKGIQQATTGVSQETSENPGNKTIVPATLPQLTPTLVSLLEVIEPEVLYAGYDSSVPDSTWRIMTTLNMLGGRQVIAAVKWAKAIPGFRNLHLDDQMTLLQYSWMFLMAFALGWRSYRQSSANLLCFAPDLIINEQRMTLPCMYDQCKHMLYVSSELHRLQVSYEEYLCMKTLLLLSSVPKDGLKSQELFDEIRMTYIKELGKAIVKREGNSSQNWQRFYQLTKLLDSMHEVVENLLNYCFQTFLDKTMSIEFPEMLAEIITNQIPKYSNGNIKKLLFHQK
# Test: qHTS assay to identify small molecule agonists of the glucocorticoid receptor (GR) signaling pathway (AID 720691)
# Details: GR-bla HeLa, beta-lactamase reporter ratio, 18 h; series mostly up to 62.4 µM
# Source text: U.S. Tox21 Program National Center for Advancing Translational Sciences [NCATS] NIH Chemical Genomics Center [NCGC] U.S. Environmental Protection Agency [EPA] National Institutes of Environmental Health Sciences [NIEHS] National Toxicology Program [NTP] U.S. Food and Drug Administration [FDA] Tox21 Assay Overview: The Glucocorticoid receptor (GR) is one of the members of the nuclear receptor family of ligand-dependent transcription factors. GR plays a critical role in carbohydrate, protein and lipid metabolisms and programmed cell death. CellSensor GR-bla HeLa cell line (Invitrogen) contains a beta-lactamase reporter gene under the control of the glucocorticoid response element stably integrated into HeLa cells, a cervical cancer cell line that expresses glucocorticoid receptor. The activation of the reporter gene under culture conditions can be detected by fluorescence intensity. This cell line has been used to screen the Tox21 10K compound library and to identify the compounds that activate the GR signaling.
# Tox21 Assay Protocol Summary: The GR-bla HeLa cells were dispensed at 1500 cells/6 ul/well in 1536-well black wall/clear bottom plates using a Multidrop Combi (ThermoFisher Scientific, Waltham, MA) dispenser. After the assay plates were incubated at a 37 C/5% CO2 incubator for 4 hours, 23 nL of compounds dissolved in DMSO, positive controls or DMSO only was transferred to the assay plate by a pintool station (Kalypsys, San Diego, CA). The plates were incubated at 37 C for 18 hours. After 1 uL of LiveBLAzerTM B/G FRET substrate was added using a Flying Reagent Dispenser (Aurora Discovery, San Diego, CA), the plates were incubated at room temperature for 2 hours, and fluorescence intensity was measured by an Envision plate reader (PerkinElmer, Shelton, CT).
# Potency is read from the fitted curve at half-maximal effect.
row,SMILES,Potency
1,CC[N+]1(CCOC(=O)C(O)(c2ccccc2)c2ccccc2)CCCCC1,inactive
2,Cc1ccc2c(C)cccc2c1,inactive
3,CCCCC(CC)COC(=O)c1c(Br)c(Br)c(Br)c(Br)c1C(=O)OCC(CC)CCCC (stereo not given),33.8 µM (active)
4,CCOC(=O)c1cncn1C(C)c1ccccc1 (stereo not given),inactive
5,O=C(Cl)OCCOCCOC(=O)Cl,inactive
6,c1ccc2c(c1)sc1ccccc12,inactive
7,C=CCOCC1CO1 (stereo not given),inactive
8,OCC1CO1 (stereo not given),inactive
9,O=[N+]([O-])O[C@H]1CO[C@H]2[C@@H]1OC[C@H]2O[N+](=O)[O-],inactive
10,O=C=NC1CCCCC1,inactive
11,CN1C[C@H](C(=O)N[C@]2(C)O[C@@]3(O)[C@@H]4CCCN4C(=O)[C@H](Cc4ccccc4)N3C2=O)C=C2c3cccc4[nH]cc(c34)C[C@H]21,inactive
12,CC(C)(C)OOC(C)(C)CCC(C)(C)OOC(C)(C)C,inactive
13,COc1ccc(C(=O)c2c(C)n(CCN3CCOCC3)c3ccccc23)cc1,inactive
14,CN(C1CCCCC1)C1CCCCC1,inactive
15,O=P(OCC(Br)CBr)(OCC(Br)CBr)OCC(Br)CBr (stereo not given),inactive
16,C[C@H]1[C@@H]2Cc3ccc(O)cc3[C@@]1(C)CCN2C,inactive
17,COC(=O)Cc1ccccc1,inactive
18,CCC1CCC(=O)O1 (stereo not given),inactive
19,CCSCc1ccccc1OC(=O)NC,inactive
20,CN1CC[C@]23c4c5ccc(O)c4O[C@H]2[C@@H](O)CC[C@H]3[C@H]1C5,inactive

row,SMILES,Potency
1,O=C(Cc1ccccc1)c1ccccc1,inactive
2,CCCC[N+](CCCC)(CCCC)CCCC,inactive
3,COc1ccccc1N1CCNCC1,inactive
4,CN[C@@H](C)[C@H](O)c1ccccc1,inactive
5,CC(C)(C)NCC(O)c1ccccc1Cl (stereo not given),inactive
6,O=C1NC(=O)C(=O)C(=O)N1,inactive
7,COP(=O)(OC)OC(Br)C(Cl)(Cl)Br (stereo not given),inactive
8,OCCSSCCO,inactive
9,O=C(NC(=O)c1cc(F)c(F)cc1Cl)Nc1cc(F)ccc1N1CCC(C(=O)O)CC1,inactive
10,COCc1cnc(C2=NC(C)(C(C)C)C(=O)N2)c(C(=O)O)c1 (stereo not given),inactive
11,COc1ccc(C(O)(c2cncnc2)C2CC2)cc1 (stereo not given),inactive
12,CCc1cnc(C2=NC(C)(C(C)C)C(=O)N2)c(C(=O)O)c1 (stereo not given),inactive
13,NC(=O)CF,inactive
14,CCCN(CCOc1c(Cl)cc(Cl)cc1Cl)C(=O)n1ccnc1,inactive
15,Cc1ccc(N)c(C)c1,inactive
16,CC(C)CCCCCCCOC(=O)c1ccccc1C(=O)OCCCCCCCC(C)C,inactive
17,O=C([O-])c1ccccn1.O=C([O-])c1ccccn1.O=C([O-])c1ccccn1.[Cr+3],inactive
18,CCCCCCCCP(=O)(O)O,inactive
19,C=C(Cl)Cl,inactive
20,C=CCN1C[C@H](C)N([C@H](c2ccc(C(=O)N(CC)CC)cc2)c2cccc(OC)c2)C[C@H]1C,inactive
